# Experimental data from PMC11062922 (Nature Chemical Biology, 2023).
# Like-named read-outs stand apart in the source and are kept apart here.
# How the values were obtained:
# Design in all cases: species or system human, MV4-11 + K-562 + COLO205 + SK-N-BE2 + OVCAR-8
# AGK = conditions: read-out: apparent Kd; compound concentrations: 100 nM and 1000 nM (sheet 'Samples'), CATDS: 7.7586701088880605E-2; n = 1
# CSNK1D = conditions: read-out: apparent Kd; compound concentrations: 100 nM and 1000 nM (sheet 'Samples'), CATDS: 0.14002934621816099; n = 1
# CSNK1E = conditions: read-out: apparent Kd; compound concentrations: 100 nM and 1000 nM (sheet 'Samples'), CATDS: 9.5278515441506895E-2; n = 1
# JAK2 = conditions: read-out: apparent Kd; compound concentrations: 100 nM and 1000 nM (sheet 'Samples'), CATDS: 0.169567440751725; n = 1
# MAPK14 = conditions: read-out: apparent Kd, n = 1
# MAPK9 = conditions: read-out: apparent Kd, compound concentrations: 100 nM and 1000 nM (sheet 'Samples'), n = 1
# MAPKAPK2 = conditions: read-out: apparent Kd; compound concentrations: 100 nM and 1000 nM (sheet 'Samples'), CATDS: 8.8585007822458595E-2; n = 1
# PKN3 = conditions: read-out: apparent Kd; compound concentrations: 100 nM and 1000 nM (sheet 'Samples'), CATDS: 8.9898852115076394E-2; n = 1
# PRKD2 = conditions: read-out: apparent Kd; compound concentrations: 100 nM and 1000 nM (sheet 'Samples'), CATDS: 9.5055877721236803E-2; n = 1
# PRKD3 = conditions: read-out: apparent Kd; compound concentrations: 100 nM and 1000 nM (sheet 'Samples'), CATDS: 9.9429548898697998E-2; n = 1
# AKT1 = conditions: read-out: apparent Kd; compound concentrations: 100 nM and 1000 nM (sheet 'Samples'), CATDS: 4.4101078523111903E-2; n = 1
# CDC42 = conditions: read-out: apparent Kd; compound concentrations: 100 nM and 1000 nM (sheet 'Samples'), CATDS: 5.0343094610780299E-2; n = 1
# DYNC1LI1 = conditions: read-out: apparent Kd; compound concentrations: 100 nM and 1000 nM (sheet 'Samples'), CATDS: 4.8109196484876701E-2; n = 1
# ERBB3 = conditions: read-out: apparent Kd; compound concentrations: 100 nM and 1000 nM (sheet 'Samples'), CATDS: 4.7313636214179999E-2; n = 1
# GARS = conditions: read-out: apparent Kd; compound concentrations: 100 nM and 1000 nM (sheet 'Samples'), CATDS: 4.5585082575177599E-2; n = 1
# GSK3A = conditions: read-out: apparent Kd; compound concentrations: 100 nM and 1000 nM (sheet 'Samples'), CATDS: 8.5551067641828404E-2; n = 1
# GSK3B = conditions: read-out: apparent Kd; compound concentrations: 100 nM and 1000 nM (sheet 'Samples'), CATDS: 0.10546569208605799; n = 1
# HSP90B1 = conditions: read-out: apparent Kd; compound concentrations: 100 nM and 1000 nM (sheet 'Samples'), CATDS: 4.7547071429497198E-2; n = 1
# MAP2K1 = conditions: read-out: apparent Kd; compound concentrations: 100 nM and 1000 nM (sheet 'Samples'), CATDS: 4.25622085031407E-2; n = 1
# MAP2K2 = conditions: read-out: apparent Kd; compound concentrations: 100 nM and 1000 nM (sheet 'Samples'), CATDS: 4.6529537247477E-2; n = 1
# MDN1 = conditions: read-out: apparent Kd; compound concentrations: 100 nM and 1000 nM (sheet 'Samples'), CATDS: 4.19866133995229E-2; n = 1
# MYLK3 = conditions: read-out: apparent Kd; compound concentrations: 100 nM and 1000 nM (sheet 'Samples'), CATDS: 4.95763825338097E-2; n = 1
# NNT = conditions: read-out: apparent Kd; compound concentrations: 100 nM and 1000 nM (sheet 'Samples'), CATDS: 4.95392498935424E-2; n = 1
# NQO1 = conditions: read-out: apparent Kd; compound concentrations: 100 nM and 1000 nM (sheet 'Samples'), CATDS: 4.7041069195994198E-2; n = 1
# OPA1 = conditions: read-out: apparent Kd; compound concentrations: 100 nM and 1000 nM (sheet 'Samples'), CATDS: 4.33362445952395E-2; n = 1
# PGK1 = conditions: read-out: apparent Kd; compound concentrations: 100 nM and 1000 nM (sheet 'Samples'), CATDS: 0.623413247361988; n = 1
# PRKCA = conditions: read-out: apparent Kd; compound concentrations: 100 nM and 1000 nM (sheet 'Samples'), CATDS: 4.05038047397221E-2; n = 1
# PRKCD = conditions: read-out: apparent Kd; compound concentrations: 100 nM and 1000 nM (sheet 'Samples'), CATDS: 3.9953874898385103E-2; n = 1
# TNIK = conditions: read-out: apparent Kd; compound concentrations: 100 nM and 1000 nM (sheet 'Samples'), CATDS: 4.3236885400500899E-2; n = 1
# VDAC3 = conditions: read-out: apparent Kd; compound concentrations: 100 nM and 1000 nM (sheet 'Samples'), CATDS: 4.2633905781269299E-2; n = 1
# ADRBK1 = conditions: read-out: apparent Kd, n = 1
# PRKACG = conditions: read-out: apparent Kd; compound concentrations: 100 nM and 1000 nM (sheet 'Samples'), CATDS: 0.40146810270516797; n = 1
# PIK3C2A = conditions: read-out: apparent Kd; compound concentrations:100 nM and 1000 nM (sheet 'Samples'); n = 1
# PRKCI = conditions: read-out: apparent Kd; compound concentrations:100 nM and 1000 nM (sheet 'Samples'); n = 1
# PYGL = conditions: read-out: apparent Kd; compound concentrations:100 nM and 1000 nM (sheet 'Samples'); n = 1
# RPS6KA3 = conditions: read-out: apparent Kd; compound concentrations:100 nM and 1000 nM (sheet 'Samples'); n = 1
# STK16 = conditions: read-out: apparent Kd; compound concentrations:100 nM and 1000 nM (sheet 'Samples'); n = 1
# RIOK2 = conditions: read-out: apparent Kd; compound concentrations: 100 nM and 1000 nM (sheet 'Samples'), CATDS: 0.50694616971053197; n = 1
# ATM = conditions: read-out: apparent Kd; compound concentrations: 100 nM and 1000 nM (sheet 'Samples'), CATDS: 1; n = 1
# [1] = compound concentrations:100 nM and 1000 nM (sheet 'Samples')
smiles,measurement,setting,value
OCCn1c(-c2ccncc2)c(-c2ccc(F)cc2)c2ncccc21 [RO1155798-000],potency estimated from few doses,AGK,2000 nM
same,potency estimated from few doses,CSNK1D,582 nM
same,potency estimated from few doses,CSNK1E,1190 nM
same,potency estimated from few doses,JAK2,432 nM
same,potency estimated from few doses,"MAPK14; compound concentrations: 100 nM and 1000 nM (sheet 'Samples'), CATDS: 0.109512285169825",897 nM
same,potency estimated from few doses,MAPK9; CATDS: 8.7291809991309394E-2,1460 nM
same,potency estimated from few doses,MAPKAPK2,1410 nM
same,potency estimated from few doses,PKN3,1360 nM
same,potency estimated from few doses,PRKD2,1200 nM
same,potency estimated from few doses,PRKD3,1090 nM
Cn1cc(C2=C(c3cn(C)c4c(N)cccc34)C(=O)NC2=O)c2ccccc21 [RO0317482-000],potency estimated from few doses,AKT1,1790 nM
same,potency estimated from few doses,CDC42,1310 nM
same,potency estimated from few doses,DYNC1LI1,1450 nM
same,potency estimated from few doses,ERBB3,1510 nM
same,potency estimated from few doses,GARS,1650 nM
same,potency estimated from few doses,GSK3A,484 nM
same,potency estimated from few doses,GSK3B,343 nM
same,potency estimated from few doses,HSP90B1,1490 nM
same,potency estimated from few doses,MAP2K1,1960 nM
same,potency estimated from few doses,MAP2K2,1570 nM
same,potency estimated from few doses,MDN1,2030 nM
same,potency estimated from few doses,MYLK3,1360 nM
same,potency estimated from few doses,NNT,1360 nM
same,potency estimated from few doses,NQO1,1530 nM
same,potency estimated from few doses,OPA1,1870 nM
same,potency estimated from few doses,PGK1,20.4 nM
same,potency estimated from few doses,PRKCA,2240 nM
same,potency estimated from few doses,PRKCD,2330 nM
same,potency estimated from few doses,TNIK,1880 nM
same,potency estimated from few doses,VDAC3,1950 nM
COC(=O)c1c(-c2ccccc2)c2cc(OC)ccc2c(=O)n1Cc1ccccc1 [TPKI-97],potency estimated from few doses,"ADRBK1; compound concentrations: 100 nM and 1000 nM (sheet 'Samples'), CATDS: 0.31449304008803602",1400 nM
same,potency estimated from few doses,MAPK9; CATDS: 0.30035248026311001,1550 nM
same,potency estimated from few doses,PRKACG,872 nM
CCCC(=O)Nc1n[nH]c2ncccc12 [SB-601436],potency estimated from few doses,ADRBK1; [1],2140 nM
same,potency estimated from few doses,MAPK14; [1],1310 nM
same,potency estimated from few doses,PIK3C2A,2470 nM
same,potency estimated from few doses,PRKCI,2080 nM
same,potency estimated from few doses,PYGL,2170 nM
same,potency estimated from few doses,RPS6KA3,1890 nM
same,potency estimated from few doses,STK16,1480 nM
CCS(=O)(=O)c1ccc(OC)c(Nc2ncc(-c3ccccc3Cl)o2)c1 [GW622055X],potency estimated from few doses,"ADRBK1; compound concentrations: 100 nM and 1000 nM (sheet 'Samples'), CATDS: 0.49324160998550998",1780 nM
same,potency estimated from few doses,RIOK2,1680 nM
O=C1NC(=O)C(N2CCc3ccccc32)=C1c1ccc(Cl)cc1 [SB-333612],potency estimated from few doses,ATM,265 nM
